Data from PubChem BioAssay.
Calls of active or inactive are those of the source.

Legend:
[1] = binders of probe aFSTL3 on microarray, primary screen, stem cell growth factor project, biochemical, small-molecule microarray, fluorescence 635/667 (AID 1064); conditions: higher = more signal;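 also: measures binding of the biotinylated anti-FSTL3 antibody to printed compounds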
[2] = binders from COS7 lysate, DM2A8 probe, primary screen, torsin A project, cell lysate, small-molecule microarray, fluorescence 635/667 (AID 1065); conditions: higher = more signal, COS7 lysate expressing mutant human TOR1A
[3] = binders of probe aFGF2 on microarray, primary screen, stem cell growth factor project, biochemical, small-molecule microarray, fluorescence 635/667 (AID 1067); conditions: higher = more signal;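 also: measures binding of biotinylated aFGF2 protein to printed compounds on slides; z-score merges feature fluorescence and signal-to-noise across triplicate slides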
[4] = binders of probe aFGF10 on microarray, primary screen, stem cell growth factor project, biochemical, small-molecule microarray, fluorescence 635/667 (AID 1071); conditions: higher = more signal;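 also: score merges 667 nm spot intensity and signal to noise from triplicate slides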
[5] = target: Neurogenic locus notch homolog protein 2 (Homo sapiens) (UniProt Q04721); assay: Notch2 binders on small-molecule microarrays, primary screen, biochemical, small-molecule microarray, 635 nm fluorescence, stem cell growth factors (AID 1073); conditions: Notch2 binding, higher = more signal
[6] = target: Pro-neuregulin-1, membrane-bound isoform (Homo sapiens) (UniProt Q02297); assay: NRG1 binders on small-molecule microarrays, primary screen, psychiatric disease protein project, biochemical, small-molecule microarray, fluorescence 635/667 (AID 1075); conditions: NRG1 binding, 635 nm fluorescence, higher = more signal;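 also: score combines 667 nm spot fluorescence with signal to noise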
[7] = test system: Neuregulin-1 EGF-like domain; assay: binders of neuregulin-1 EGF-like domain, primary screen, biochemical, small-molecule microarray, 635 nm fluorescence (AID 1081); conditions: small-molecule microarray binding, higher = more signal;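 also: binding of the protein to compounds printed on small-molecule microarray slides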
[8] = FRG1 promoter luciferase signal modulators, primary screen, FRG1 inhibition for FSHD, cell-based, C2C12 myotubes, firefly/Renilla luciferase, luminescence (AID 1084); conditions: higher = more signal, called active from +8 up or from −8 down
[9] = binders of probe aFST on microarray, primary screen, stem cell growth factor project, biochemical, small-molecule microarray, fluorescence 635/667 (AID 1086); conditions: higher = more signal;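 also: score merges 667 nm fluorescence with signal-to-noise of each printed compound spot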
[10] = binders of probe aHhip on microarray, primary screen, stem cell growth factor project, biochemical, small-molecule microarray, fluorescence 635/667 (AID 1087); conditions: higher = more signal;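 also: score merges spot fluorescence at 667nm with spot signal to noise ratio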
[11] = test system: PRMT1 (protein arginine N-methyltransferase 1); assay: PRMT1 binders on small-molecule microarrays, primary screen, biochemical, small-molecule microarray, 635 nm fluorescence (AID 1088); conditions: small-molecule microarray binding, higher = more signal;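 also: binding of Prmt1 protein to compounds spotted on small-molecule microarray slides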
[12] = yeast growth modulation, basal conditions, primary screen, YJM789 clinical isolate, OD600, 24 h (AID 1089);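 also: growth of clinical yeast isolate S. cerevisiae YJM 789 seeded 1000 cells per well; test concentration not given here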; conditions: S. cerevisiae YJM789 growth, higher = more signal, called active from +8 up or from −8 down
[13] = fission yeast growth modulation, primary screen, strain 972, OD600, 24 h, no modulator (AID 1090);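 also: basal condition with compound alone and no growth modifier present; test concentration not given here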; conditions: S. pombe 972 growth, higher = more signal, called active from +8 up or from −8 down
[14] = S. cerevisiae growth modulation with rapamycin, primary screen, strain BY4716, OD600, 96 h (AID 1091); conditions: higher = more signal, called active from +8 up or from −8 down; also: test concentration not given here
[15] = target: Torsin-1A-interacting protein 2 (Homo sapiens) (UniProt Q8NFQ8); assay: LULL1 binders on small-molecule microarray, primary screen, cell lysate, human LULL1 lysate, 635/667 nm fluorescence (AID 1092); conditions: hLULL1 lysate binding, 635 nm fluorescence, higher = more signal;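 also: probe is lysate of COS7 cells overexpressing human LULL1; score merges per-feature 667 nm fluorescence with signal-to-noise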
[16] = E. coli growth modulation, two-sided OD650, primary screen, E. coli filamentation project, strain DRC41, 24 h (AID 1093); conditions: OD650, 24 h, higher = more signal, called active from +8 up or from −8 down;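 also: MC1000 strain lacking acrAB efflux and sulA so SOS filamentation is blocked; test concentration not given here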
[17] = small-molecule microarray binders of probe aLefty2, primary screen, biochemical, biotinylated probe, 635/667 nm fluorescence (AID 1094); conditions: higher = more signal;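 also: score merges spot fluorescence near 667 nm with spot signal-to-noise ratio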
[18] = test system: Noggin (protein binding on small-molecule microarray); assay: Noggin binders on small-molecule microarray, primary screen, biochemical, 635/667 nm fluorescence (AID 1095); conditions: 635 nm fluorescence, higher = more signal;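 also: score merges 667 nm feature fluorescence with signal to noise over triplicate slides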
[19] = target: Neurogenic locus notch homolog protein 3 (Homo sapiens) (UniProt Q9UM47); assay: NOTCH3 binders on small-molecule microarray, primary screen, biochemical, 635/667 nm fluorescence (AID 1096); conditions: NOTCH3 binding, 635 nm fluorescence, higher = more signal
[20] = small-molecule microarray binders of probe aEGFR, primary screen, biochemical, biotinylated probe, 635/667 nm fluorescence (AID 1097); conditions: higher = more signal;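 also: probe is a biotinylated anti-EGFR antibody binding compounds printed on slides; score combines fluorescence near 667 nm and signal to noise of each spot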

Neurogenic locus notch homolog protein 3 (Homo sapiens), sequence (Q9UM47 whole entry, looked up): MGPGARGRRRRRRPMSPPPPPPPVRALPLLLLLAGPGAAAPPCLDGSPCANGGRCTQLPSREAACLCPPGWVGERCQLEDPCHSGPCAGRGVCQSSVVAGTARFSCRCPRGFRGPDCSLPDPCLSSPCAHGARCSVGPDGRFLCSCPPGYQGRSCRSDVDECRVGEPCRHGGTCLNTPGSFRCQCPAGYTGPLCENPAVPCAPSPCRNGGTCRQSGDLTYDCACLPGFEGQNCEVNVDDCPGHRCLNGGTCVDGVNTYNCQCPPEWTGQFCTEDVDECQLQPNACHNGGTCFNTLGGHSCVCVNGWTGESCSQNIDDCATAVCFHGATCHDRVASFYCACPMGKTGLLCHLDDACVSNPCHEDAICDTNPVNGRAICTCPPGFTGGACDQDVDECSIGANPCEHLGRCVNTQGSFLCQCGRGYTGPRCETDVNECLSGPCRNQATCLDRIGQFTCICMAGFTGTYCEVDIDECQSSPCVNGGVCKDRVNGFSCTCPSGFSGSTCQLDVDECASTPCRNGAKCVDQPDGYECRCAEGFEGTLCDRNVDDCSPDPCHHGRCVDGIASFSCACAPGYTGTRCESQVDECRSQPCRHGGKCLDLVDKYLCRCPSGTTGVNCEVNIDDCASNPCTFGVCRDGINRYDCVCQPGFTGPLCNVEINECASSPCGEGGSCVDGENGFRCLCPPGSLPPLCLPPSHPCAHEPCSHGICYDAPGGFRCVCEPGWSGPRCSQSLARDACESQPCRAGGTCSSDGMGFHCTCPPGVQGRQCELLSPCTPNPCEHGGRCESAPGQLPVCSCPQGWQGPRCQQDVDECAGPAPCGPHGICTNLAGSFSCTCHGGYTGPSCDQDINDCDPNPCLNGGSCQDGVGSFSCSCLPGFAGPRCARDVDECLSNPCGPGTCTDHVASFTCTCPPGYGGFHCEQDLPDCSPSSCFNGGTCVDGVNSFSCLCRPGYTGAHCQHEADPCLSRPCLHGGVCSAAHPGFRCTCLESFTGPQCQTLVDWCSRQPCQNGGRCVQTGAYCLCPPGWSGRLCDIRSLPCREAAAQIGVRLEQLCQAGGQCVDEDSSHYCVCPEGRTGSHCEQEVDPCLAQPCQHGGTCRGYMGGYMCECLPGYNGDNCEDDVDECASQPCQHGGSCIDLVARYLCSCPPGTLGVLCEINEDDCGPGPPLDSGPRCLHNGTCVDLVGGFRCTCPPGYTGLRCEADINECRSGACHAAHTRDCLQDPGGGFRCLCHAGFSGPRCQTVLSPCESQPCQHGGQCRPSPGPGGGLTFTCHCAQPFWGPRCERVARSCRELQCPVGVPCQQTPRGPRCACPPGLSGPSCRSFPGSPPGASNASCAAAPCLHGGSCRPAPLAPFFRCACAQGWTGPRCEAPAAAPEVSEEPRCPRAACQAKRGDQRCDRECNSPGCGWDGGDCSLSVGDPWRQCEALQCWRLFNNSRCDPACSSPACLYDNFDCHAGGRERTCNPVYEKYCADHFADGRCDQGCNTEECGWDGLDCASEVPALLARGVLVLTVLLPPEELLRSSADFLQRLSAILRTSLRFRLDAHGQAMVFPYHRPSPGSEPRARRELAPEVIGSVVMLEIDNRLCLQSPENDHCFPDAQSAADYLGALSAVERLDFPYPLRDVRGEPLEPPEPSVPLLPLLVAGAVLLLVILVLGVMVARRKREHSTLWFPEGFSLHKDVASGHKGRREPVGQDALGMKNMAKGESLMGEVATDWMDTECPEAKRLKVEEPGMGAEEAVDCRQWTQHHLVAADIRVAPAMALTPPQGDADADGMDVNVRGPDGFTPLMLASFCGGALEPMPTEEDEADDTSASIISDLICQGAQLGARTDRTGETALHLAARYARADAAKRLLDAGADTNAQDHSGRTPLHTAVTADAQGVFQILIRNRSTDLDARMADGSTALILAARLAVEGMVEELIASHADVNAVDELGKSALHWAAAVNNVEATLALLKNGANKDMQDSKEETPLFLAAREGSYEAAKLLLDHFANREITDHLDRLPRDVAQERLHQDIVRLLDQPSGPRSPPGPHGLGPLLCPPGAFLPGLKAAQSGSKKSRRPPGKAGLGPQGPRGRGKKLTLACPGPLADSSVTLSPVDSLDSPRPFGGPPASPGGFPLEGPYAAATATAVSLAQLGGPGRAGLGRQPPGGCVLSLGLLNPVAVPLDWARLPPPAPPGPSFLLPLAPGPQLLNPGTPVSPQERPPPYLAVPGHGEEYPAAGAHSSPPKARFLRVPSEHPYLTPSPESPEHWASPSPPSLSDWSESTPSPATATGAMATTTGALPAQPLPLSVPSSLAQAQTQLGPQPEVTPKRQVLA
Torsin-1A-interacting protein 2 (Homo sapiens), sequence (Q8NFQ8 whole entry, looked up): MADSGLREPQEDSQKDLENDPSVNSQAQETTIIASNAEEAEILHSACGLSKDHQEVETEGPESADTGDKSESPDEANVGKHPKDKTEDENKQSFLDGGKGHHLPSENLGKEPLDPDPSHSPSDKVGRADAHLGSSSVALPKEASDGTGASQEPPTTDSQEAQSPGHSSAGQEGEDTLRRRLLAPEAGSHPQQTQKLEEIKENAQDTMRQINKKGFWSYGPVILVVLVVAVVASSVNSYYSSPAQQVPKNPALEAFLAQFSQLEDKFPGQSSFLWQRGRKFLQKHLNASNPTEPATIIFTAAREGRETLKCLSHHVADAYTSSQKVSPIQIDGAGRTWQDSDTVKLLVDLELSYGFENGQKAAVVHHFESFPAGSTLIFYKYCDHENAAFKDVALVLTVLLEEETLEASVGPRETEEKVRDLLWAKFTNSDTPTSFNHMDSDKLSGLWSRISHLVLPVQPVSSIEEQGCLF
Pro-neuregulin-1, membrane-bound isoform (Homo sapiens), sequence (Q02297 whole entry, looked up, the tested form may be a part, canonical isoform): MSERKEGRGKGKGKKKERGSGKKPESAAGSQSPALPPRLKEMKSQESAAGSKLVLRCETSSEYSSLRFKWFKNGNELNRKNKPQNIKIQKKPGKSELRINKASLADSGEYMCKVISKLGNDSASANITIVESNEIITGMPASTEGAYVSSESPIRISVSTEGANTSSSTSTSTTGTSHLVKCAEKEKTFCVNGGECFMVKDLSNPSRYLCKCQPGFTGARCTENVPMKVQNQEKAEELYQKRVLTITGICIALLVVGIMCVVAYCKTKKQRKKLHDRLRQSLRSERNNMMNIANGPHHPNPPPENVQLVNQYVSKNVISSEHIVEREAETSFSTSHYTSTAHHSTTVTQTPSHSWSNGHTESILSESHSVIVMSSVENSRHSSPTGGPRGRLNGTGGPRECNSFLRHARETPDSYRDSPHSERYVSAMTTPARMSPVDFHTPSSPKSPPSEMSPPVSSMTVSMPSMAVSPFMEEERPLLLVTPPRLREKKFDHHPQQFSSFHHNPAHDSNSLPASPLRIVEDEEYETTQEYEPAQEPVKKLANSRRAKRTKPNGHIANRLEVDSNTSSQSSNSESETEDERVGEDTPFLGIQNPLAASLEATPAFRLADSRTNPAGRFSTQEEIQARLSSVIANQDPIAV

Row | SMILES | composite z-score [1] | composite z-score [2] | composite z-score [3] | composite z-score [4] | composite z-score [5] | composite z-score [6] | composite z-score [7] | z-score [8] | composite z-score [9] | composite z-score [10] | composite z-score [11] | z-score [12] | z-score [13] | z-score [14] | composite z-score [15] | z-score [16] | composite z-score [17] | composite z-score [18] | composite z-score [19] | composite z-score [20]
1 | CO[C@H]1O[C@H](CO)[C@@H](OC(=O)CCc2ccccc2)[C@@H]2OC(=O)[C@@H](Cc3ccc4ccccc4c3)C/C=C/C[C@H](Cc3ccc4ccccc4c3)C(=O)O[C@@H]12 | -0.129 | 0.693 | -0.179 | -0.0304 | -0.641 | 0.617 | -0.127 | -1.72 (inactive) | -0.354 | -0.0994 | 0.505 | -2.4 (inactive) | -2.22 (inactive) | 11.7 (active) | 0.784 | 0.149 (inactive) | -0.138 | -0.701 | -1.26 | -0.206
2 | COCCOC(=O)N1C(=O)[C@@]2(c3ccccc31)[C@H](C(=O)Nc1nc3ccccc3s1)[C@H]1C(=O)O[C@H](c3ccccc3)[C@H](c3ccccc3)N1[C@@H]2c1ccccc1OCCO | 0.451 | 0.0049 | -0.0036 | 0.798 | 1.15 | 1.05 | 1.2 | 2.13 (inactive) | 0.318 | 0.157 | 1.56 | 2.4 (inactive) | 2.78 (inactive) | 5.08 (inactive) | 2.73 | 0.694 (inactive) | 0.248 | 0.579 | 1.1 | -0.0035
3 | COC(=O)[C@@]1(Cc2ccc(F)cc2)[C@@H]2C(=CC(=O)[C@H]2CC(=O)C(=O)N2CCCC2)CN1C(=O)c1ccccc1 | 1 | 1.61 | 0.575 | 0.866 | 1.58 | 1.81 | 1.33 | 1.48 (inactive) | 2.02 | 0.655 | 1.55 | -0.403 (inactive) | 0.0239 (inactive) | 0.413 (inactive) | 3.6 | -0.074 (inactive) | 1.34 | 1.32 | 1.13 | 1.08
4 | CC(C)(C)OC(=O)CC[C@]1(C(=O)N2CCOCC2)COC(c2ccc(OCCCO)cc2)=N1 | -0.77 | 0.667 | 0.0476 | 0.0767 | 0.498 | 1.6 | 1.32 | -0.462 (inactive) | 0.163 | -0.0275 | 0.786 | 1.04 (inactive) | 0.487 (inactive) | 0.911 (inactive) | 3.6 | 1.66 (inactive) | 0.0665 | -0.778 | -0.526 | 0.94
5 | Cc1ccc(S[C@]2(C(=O)NCc3ccccc3)CC(=O)N(Cc3ccccc3C(F)(F)F)[C@@H]2c2ccc(CO)cc2I)cc1 | 0.412 | -0.135 | -0.106 | -0.655 | -0.717 | 1.56 | 0.472 | -0.701 (inactive) | -0.319 | -0.251 | 1.3 | -1.53 (inactive) | -4.08 (inactive) | 0.899 (inactive) | 1.93 | 0.322 (inactive) | -0.0593 | -0.86 | -0.582 | -0.282
